According to PubChem BioAssay:
The source made the active and inactive calls.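 How the source made its calls, unless noted: active means fluorescence slope higher than the sample average by over 3 SD (cut at about -0.22 in these data, passing the limit was not always enough); inactive means the rest.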

Molecular target: Dual specificity protein phosphatase 6 (Homo sapiens) (UniProt Q16828)
Experiment: DUSP6 inhibitors restoring Erk phosphorylation by chemical complementation, primary imaging in DUSP6-transfected HeLa (AID 609;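 active means compounds giving at least 50% inhibition in the cell-based MKP-3 phosphatase rescue imaging test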;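 further: phospho-Erk level distribution per well compared with pooled transfected vehicle control wells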)
Settings: HeLa MKP-3 transfected, phospho-Erk imaging KS statistic; at 10 µM; stronger effect = higher value; cells stimulated with TPA for 15 min

Sequence of Dual specificity protein phosphatase 6 (Homo sapiens) (Q16828 whole entry, looked up): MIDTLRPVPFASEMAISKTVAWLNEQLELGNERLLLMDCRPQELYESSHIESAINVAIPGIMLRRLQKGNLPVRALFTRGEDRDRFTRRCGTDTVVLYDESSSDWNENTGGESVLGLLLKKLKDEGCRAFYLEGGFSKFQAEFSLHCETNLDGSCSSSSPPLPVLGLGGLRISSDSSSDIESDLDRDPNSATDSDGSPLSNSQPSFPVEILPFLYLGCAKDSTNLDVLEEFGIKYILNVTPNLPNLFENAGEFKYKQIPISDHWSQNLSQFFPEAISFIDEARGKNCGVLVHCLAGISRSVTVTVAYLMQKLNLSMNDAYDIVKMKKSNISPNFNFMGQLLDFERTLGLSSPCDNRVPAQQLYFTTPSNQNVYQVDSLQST

SMILES	inhibition
COC(=O)C(NC(C)=O)(Nc1ccccn1)C(F)(F)F (stereo not drawn)	41.5% (inactive)
CCOC(=O)c1ccc2nc(NC(NC(C)=O)(C(=O)OC)C(F)(F)F)sc2c1 (stereo not drawn)	9.42% (inactive)
Cc1nc2sc(C#N)c(N)c2c2c1CCCC2	9.07% (inactive)
COCc1cc(=O)[nH]c(Nc2nc3ccccc3o2)n1	-2.09% (inactive)
Cc1c(O)c(CN2CCCCC2)cc2c3c(c(=O)oc12)CCC3	-10.6% (inactive)
O=C(C1CC1(c1ccccc1)c1ccccc1)N1CCOCC1 (stereo not drawn)	-0.584% (inactive)
Cn1c(=O)[nH]c(=O)c2c1nc(N(CCO)Cc1ccccc1)n2Cc1ccccc1Cl	1.63% (inactive)
CC1(C)CNC(=O)c2sc(N3CCOCC3)nc2C1	-0.159% (inactive)
CCOC(=O)CNC(=O)Nc1ccccc1C(=O)OC	-7.67% (inactive)
CC(=O)C1=C(O)C(=O)N(c2ccc(C(=O)O)cc2)C1c1ccccc1 (stereo not drawn)	2.46% (inactive)
Cn1c(=O)n(Cc2ccccc2)c(=O)c2c1nc(NCC1CCCO1)n2Cc1ccccc1 (stereo not drawn)	-5.95% (inactive)
c1ccc(CN2CCN(c3ncnc4c3[nH]c3ccccc34)CC2)cc1	13.4% (inactive)
Cc1nnc2n(-c3ccccc3)c(=O)c3c4c(sc3n12)CCCC4	-3.95% (inactive)
COc1ccc2c(c1)n([O-])c1c([n+]2=O)CCC1	3.49% (inactive)
Cc1cc2c(c(=O)o1)C(Cc1ccccc1)C(C#N)=C(N)O2 (stereo not drawn)	9.61% (inactive)
c1ccc2c(c1)[nH]c1c(N3CCC4(CC3)OCCO4)ncnc12	-6.59% (inactive)
CCOC(=O)c1ccc(N=Cc2nc(-c3ccccc3)oc2OC(C)=O)cc1	11.3% (inactive)
CCN1CCc2c(C#N)c(N3CCCCC3)nc(NCc3ccccc3)c2C1	16.5% (inactive)
Cc1cc(C)n(C(=O)CNC(=O)C2COc3ccccc3O2)n1 (stereo not drawn)	3.66% (inactive)
CCCCOc1ccccc1C(=O)NCCCC(=O)O	-6.59% (inactive)

SMILES	inhibition
OCCNc1ncnc2c1c(-c1ccccc1)c(-c1ccccc1)n2Cc1ccco1	-2.91% (inactive)
COc1ccc(CCn2c(=N)c(C#N)cc3c(=O)n4ccccc4nc32)cc1	24.3% (inactive)
Cc1nc2ccccc2cc1O	1.42% (inactive)
COC(=O)CNC(=O)c1c(C)cc(=O)oc1C	19.4% (inactive)
Cc1c(NC(=O)c2ccc(=O)oc2)c(=O)n(-c2ccccc2)n1C	3.42% (inactive)
Cc1ccc(C(=O)/C=C/Nc2cccc(O)c2)cc1	-8.59% (inactive)
CCn1nc(NC(=O)c2cccnc2)c2cc3ccccc3nc21	-6.48% (inactive)
Cc1ccc(/C=N/n2nnnc2N)o1	1.04% (inactive)
Cc1ccc2[nH]c3c(N4CCOCC4)ncnc3c2c1	-1.98% (inactive)
O=C(Nc1ccccn1)NC(C(F)(F)F)C(F)(F)F	9.91% (inactive)
CC(=O)c1c(OCC(=O)O)ccc2c(C)cc(=O)oc12	5.95% (inactive)
O=C(NC1CCS(=O)(=O)C1)c1c(NC(=O)C2COc3ccccc3O2)sc2c1CCCC2 (stereo not drawn)	5.42% (inactive)
Cc1cc(O)c(C(C)C)cc1N=C1CSC(=O)N1	12.8% (inactive)
O=C1C2ON(c3ccccc3)C(c3cccnc3)C2C(=O)N1c1ccccc1 (stereo not drawn)	16% (inactive)
COc1ccccc1N=Cc1nc(-c2ccccc2)oc1OC(C)=O	13.2% (inactive)
Fc1ccc(-c2cnc[nH]2)cc1	3.42% (inactive)
Nn1c(SCC(=O)Nc2ccc3c(c2)OCCO3)nnc1C(F)(F)F	10.9% (inactive)
CN(C)/C=C1\N=C(c2ccc(Cl)cc2Cl)OC1=O	13.2% (inactive)
CCOc1ccccc1N1CCN(c2nc3ccccc3nc2C(C#N)C(=O)OC)CC1 (stereo not drawn)	-9.53% (inactive)

Molecular target: Voltage-gated potassium channel subunit beta-2 (Rattus norvegicus) (UniProt P62483)
Experiment: KvBeta enzyme negative modulators, primary screen, biochemical, NADPH fluorescence (AID 622);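 further: slope of raw intensity against log time taken from 70 to 1610 s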
Settings: recombinant KvBeta, 4-cyanobenzaldehyde reduction, at 10 µM, stronger effect = higher value

Sequence of Voltage-gated potassium channel subunit beta-2 (Rattus norvegicus) (P62483 whole entry, looked up): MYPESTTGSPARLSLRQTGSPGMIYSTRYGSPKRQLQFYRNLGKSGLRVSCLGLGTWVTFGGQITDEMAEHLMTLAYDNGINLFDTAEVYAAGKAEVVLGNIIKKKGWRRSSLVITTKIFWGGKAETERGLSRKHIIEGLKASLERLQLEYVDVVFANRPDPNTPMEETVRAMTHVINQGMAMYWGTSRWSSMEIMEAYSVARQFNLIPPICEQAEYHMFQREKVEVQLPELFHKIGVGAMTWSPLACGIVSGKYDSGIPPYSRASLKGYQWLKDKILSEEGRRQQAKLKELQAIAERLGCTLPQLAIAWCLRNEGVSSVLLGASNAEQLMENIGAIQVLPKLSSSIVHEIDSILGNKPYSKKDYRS

SMILES	fluorescence slope
COC(=O)C(NC(C)=O)(Nc1ccccn1)C(F)(F)F (stereo not drawn)	-0.44 (inactive)
CCOC(=O)c1ccc2nc(NC(NC(C)=O)(C(=O)OC)C(F)(F)F)sc2c1 (stereo not drawn)	-0.458 (inactive)
Cc1nc2sc(C#N)c(N)c2c2c1CCCC2	-0.0248 (active)
COCc1cc(=O)[nH]c(Nc2nc3ccccc3o2)n1	-0.469 (inactive)
Cc1c(O)c(CN2CCCCC2)cc2c3c(c(=O)oc12)CCC3	-0.00734 (inactive)
O=C(C1CC1(c1ccccc1)c1ccccc1)N1CCOCC1 (stereo not drawn)	-0.416 (inactive)
Cn1c(=O)[nH]c(=O)c2c1nc(N(CCO)Cc1ccccc1)n2Cc1ccccc1Cl	-0.438 (inactive)
CC1(C)CNC(=O)c2sc(N3CCOCC3)nc2C1	-0.39 (inactive)
CCOC(=O)CNC(=O)Nc1ccccc1C(=O)OC	-0.507 (inactive)
CC(=O)C1=C(O)C(=O)N(c2ccc(C(=O)O)cc2)C1c1ccccc1 (stereo not drawn)	-0.428 (inactive)
Cn1c(=O)n(Cc2ccccc2)c(=O)c2c1nc(NCC1CCCO1)n2Cc1ccccc1 (stereo not drawn)	-0.509 (inactive)
c1ccc(CN2CCN(c3ncnc4c3[nH]c3ccccc34)CC2)cc1	-0.381 (inactive)
Cc1nnc2n(-c3ccccc3)c(=O)c3c4c(sc3n12)CCCC4	-0.468 (inactive)
COc1ccc2c(c1)n([O-])c1c([n+]2=O)CCC1	-0.367 (inactive)
Cc1cc2c(c(=O)o1)C(Cc1ccccc1)C(C#N)=C(N)O2 (stereo not drawn)	-0.44 (inactive)
c1ccc2c(c1)[nH]c1c(N3CCC4(CC3)OCCO4)ncnc12	-0.384 (inactive)
CCOC(=O)c1ccc(N=Cc2nc(-c3ccccc3)oc2OC(C)=O)cc1	-0.395 (inactive)
CCN1CCc2c(C#N)c(N3CCCCC3)nc(NCc3ccccc3)c2C1	-0.472 (inactive)
Cc1cc(C)n(C(=O)CNC(=O)C2COc3ccccc3O2)n1 (stereo not drawn)	-0.393 (inactive)
CCCCOc1ccccc1C(=O)NCCCC(=O)O	-0.439 (inactive)

SMILES	fluorescence slope
OCCNc1ncnc2c1c(-c1ccccc1)c(-c1ccccc1)n2Cc1ccco1	-0.472 (inactive)
COc1ccc(CCn2c(=N)c(C#N)cc3c(=O)n4ccccc4nc32)cc1	-0.447 (inactive)
Cc1nc2ccccc2cc1O	-0.392 (inactive)
COC(=O)CNC(=O)c1c(C)cc(=O)oc1C	-0.336 (inactive)
Cc1c(NC(=O)c2ccc(=O)oc2)c(=O)n(-c2ccccc2)n1C	-0.249 (inactive)
Cc1ccc(C(=O)/C=C/Nc2cccc(O)c2)cc1	-0.467 (inactive)
CCn1nc(NC(=O)c2cccnc2)c2cc3ccccc3nc21	-0.423 (inactive)
Cc1ccc(/C=N/n2nnnc2N)o1	-0.487 (inactive)
Cc1ccc2[nH]c3c(N4CCOCC4)ncnc3c2c1	-0.16 (inactive)
O=C(Nc1ccccn1)NC(C(F)(F)F)C(F)(F)F	-0.472 (inactive)
CC(=O)c1c(OCC(=O)O)ccc2c(C)cc(=O)oc12	-0.455 (inactive)
O=C(NC1CCS(=O)(=O)C1)c1c(NC(=O)C2COc3ccccc3O2)sc2c1CCCC2 (stereo not drawn)	-0.42 (inactive)
Cc1cc(O)c(C(C)C)cc1N=C1CSC(=O)N1	-0.483 (inactive)
O=C1C2ON(c3ccccc3)C(c3cccnc3)C2C(=O)N1c1ccccc1 (stereo not drawn)	-0.503 (inactive)
COc1ccccc1N=Cc1nc(-c2ccccc2)oc1OC(C)=O	-0.347 (inactive)
Fc1ccc(-c2cnc[nH]2)cc1	-0.513 (inactive)
Nn1c(SCC(=O)Nc2ccc3c(c2)OCCO3)nnc1C(F)(F)F	-0.426 (inactive)
CN(C)/C=C1\N=C(c2ccc(Cl)cc2Cl)OC1=O	-0.335 (inactive)
CCOc1ccccc1N1CCN(c2nc3ccccc3nc2C(C#N)C(=O)OC)CC1 (stereo not drawn)	-0.501 (inactive)
